# Data taken from PubChem BioAssay.
# Where “and” joins values, the source holds several entries; their conditions need not be identical. Identical values can stand only once. Calls of active or inactive are those of the source. Unless noted, how the calls were made is not given here.
# Legend:
# [1] = tested on: Wnt5a (protein binding on small-molecule microarray); assay: small molecules binding Wnt5a protein – biophysical, small-molecule microarray, 635/667 nm fluorescence, primary screen (AID 1142); settings: 635 nm fluorescence, higher = more signal;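 further: fluorescence read at 667 nm with signal to noise per printed feature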
# [2] = ATP-based viability of Huh7 replicon cells – cell-based, CellTiter-Glo luminescence, basal, 48 h, cytotoxicity control for HCV replication inhibitor project, primary screen (AID 1143); settings: Huh7 HCV replicon, CellTiter-Glo luminescence, 48 h, higher = more signal, called active from +8 up or from −8 down unless noted;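 further: Huh7 hepatoma cells carrying a hepatitis C replication reporter with no stimulus; test concentration not given here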
# [3] = Pseudomonas biofilm growth suppression – PAO1 strain, BacTiter-Glo luminescence, LB-PBS, primary screen (AID 1144); settings: P. aeruginosa PAO1 biofilm, 12 h, higher = more signal
# [4] = basal CRE-LacZ reporter activity in PC12 – cell-based, unstimulated, primary screen (AID 1145); settings: no forskolin, luminescence, 4.5 h; higher = more signal, called active from +8 up or from −8 down unless noted
# [5] = forskolin-driven CRE-LacZ activity in PC12 – cell-based, CRE-LacZ reporter, forskolin-stimulated, primary screen (AID 1146); settings: luminescence, 4.5 h; higher = more signal, called active from +8 up or from −8 down unless noted;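 further: PC12 cells with 6xCRE LacZ reporter stimulated by forskolin 10 µM; beta-galactosidase reporter signal reflecting CREB driven transcription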
# [6] = target: Streptavidin (Streptomyces avidinii) (UniProt P22629); assay: compounds binding control protein streptavidin – biophysical, small-molecule microarray, 635/667 nm fluorescence, artefact control for SMM compound annotation, primary screen (AID 1147); settings: higher = more signal;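 further: signal reflects streptavidin binding to arrayed compounds as a control protein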
# Sequence of Streptavidin (Streptomyces avidinii) (P22629 whole entry, looked up): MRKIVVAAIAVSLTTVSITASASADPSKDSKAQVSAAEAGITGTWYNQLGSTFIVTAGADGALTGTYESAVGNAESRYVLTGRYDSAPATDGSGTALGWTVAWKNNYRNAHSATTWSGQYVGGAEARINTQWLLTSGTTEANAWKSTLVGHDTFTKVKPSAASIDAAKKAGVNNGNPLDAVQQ
# [7] = probe aInhba binding on compound microarray – biochemical, small-molecule microarray, 635/667 nm fluorescence, primary screen (AID 1148); settings: higher = more signal; small-molecule microarray, probe aInhba, fluorescence unless noted;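 further: score merges 667nm spot fluorescence with signal-to-noise for antibody binding to printed compounds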
# Torsin-1A (Homo sapiens) [8] = target: Torsin-1A (Homo sapiens) (UniProt O14656); assay: TOR1A wild-type binding on microarray – cell lysate, small-molecule microarray, lysate, 635/667 nm, primary screen (AID 1149); settings: COS7 hTOR1A-WT lysate, 635 nm fluorescence, higher = more signal
# Sequence of Torsin-1A (Homo sapiens) (O14656 whole entry, looked up): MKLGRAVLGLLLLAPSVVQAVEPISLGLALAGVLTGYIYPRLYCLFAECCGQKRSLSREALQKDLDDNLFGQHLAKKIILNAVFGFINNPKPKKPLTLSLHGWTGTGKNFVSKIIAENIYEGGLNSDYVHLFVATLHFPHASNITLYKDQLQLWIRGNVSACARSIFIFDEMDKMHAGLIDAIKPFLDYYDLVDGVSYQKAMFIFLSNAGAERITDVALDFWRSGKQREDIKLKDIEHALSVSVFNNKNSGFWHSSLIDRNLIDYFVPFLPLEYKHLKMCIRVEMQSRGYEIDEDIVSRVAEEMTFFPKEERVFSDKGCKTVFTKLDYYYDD
# Torsin-1A (Homo sapiens) [9] = target: Torsin-1A (Homo sapiens) (UniProt O14656); assay: torsin A mutant lysate binding on microarrays – cell lysate, small-molecule microarray, COS7 lysate, 635/667 nm fluorescence, primary screen (AID 1150); settings: COS7 hTOR1A mutant lysate, 635 nm fluorescence, higher = more signal;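 further: score pools 667 nm emission and signal to noise measuring lysate protein binding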
# [10] = tested on: Sonic hedgehog protein (Shh); assay: Sonic hedgehog microarray binding compounds – biochemical, small-molecule microarray, 635/667 nm fluorescence, primary screen (AID 1151); settings: 635 nm fluorescence, higher = more signal;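 further: Shh protein binding to compounds spotted on small-molecule microarray slides; score combines spot fluorescence intensity with signal-to-noise across triplicate slides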
# [11] = optical density shifts of acrAB sulA E. coli – strain DRC41, OD650, 48 h, E. coli filamentation inducer project, primary screen (AID 1152); settings: higher = more signal, called active from +8 up or from −8 down unless noted;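 further: E. coli MC1000 strain DRC41 lacking acrAB efflux pump and sulA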
# [12] = probe aLefty1 binding on compound microarray – biochemical, small-molecule microarray, 635/667 nm fluorescence, primary screen (AID 1153); settings: higher = more signal; small-molecule microarray, probe aLefty1, fluorescence unless noted;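 further: score merges spot fluorescence with signal-to-noise ratio from the scanned slide images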
# [13] = plasmodial surface anion channel blockers, osmotic lysis – cell-based, P. falciparum Indochina, OD700, 1 h, primary screen (AID 1154); settings: P. falciparum Indochina infected RBC osmotic lysis; higher = more signal, called active from +8 up or from −8 down unless noted
# [14] = plasmodial surface anion channel blockers, osmotic lysis – cell-based, P. falciparum Indochina, OD700, 2 h, primary screen (AID 1155);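 further: lysis reports solute entry through the parasite surface anion channel PSAC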; settings: P. falciparum Indochina infected erythrocytes; higher = more signal, called active from +8 up or from −8 down unless noted
# [15] = changes in parasitized red cell lysis, either direction – P. falciparum Indochina, OD700, 3 h, PSAC antagonist project, primary screen (AID 1156); settings: P. falciparum-infected erythrocytes, osmotic lysis; higher = more signal, called active from +8 up or from −8 down unless noted
# [16] = plasmodial surface anion channel blockers, osmotic lysis – cell-based, P. falciparum Indochina, OD700, 18 h, primary screen (AID 1157); settings: P. falciparum Indochina infected erythrocytes, osmotic lysis OD700, 18 h; higher = more signal, called active from +8 up or from −8 down unless noted
# [17] = S6 kinase pathway phospho-S6 level changes – cell-based, A549, cytoblot, luminescence, serum-stimulated, primary screen (AID 1158); settings: 5 h, higher = more signal;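 further: serum-stimulated A549 lung adenocarcinoma cells; signal is phosphorylated S6 detected by cytoblot immunostaining with HRP secondary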
# [18] = target: NADPH oxidase 2 (Homo sapiens) (UniProt P04839); assay: compounds shifting NOX2 Amplex Red fluorescence – cell-based, HEK293-NOX2, PMA-stimulated, NOX inhibitor project, primary screen (AID 1159); settings: 45 min; higher = more signal, called active from +8 up or from −8 down unless noted; further: test concentration not given here
# Sequence of NADPH oxidase 2 (Homo sapiens) (P04839 whole entry, looked up): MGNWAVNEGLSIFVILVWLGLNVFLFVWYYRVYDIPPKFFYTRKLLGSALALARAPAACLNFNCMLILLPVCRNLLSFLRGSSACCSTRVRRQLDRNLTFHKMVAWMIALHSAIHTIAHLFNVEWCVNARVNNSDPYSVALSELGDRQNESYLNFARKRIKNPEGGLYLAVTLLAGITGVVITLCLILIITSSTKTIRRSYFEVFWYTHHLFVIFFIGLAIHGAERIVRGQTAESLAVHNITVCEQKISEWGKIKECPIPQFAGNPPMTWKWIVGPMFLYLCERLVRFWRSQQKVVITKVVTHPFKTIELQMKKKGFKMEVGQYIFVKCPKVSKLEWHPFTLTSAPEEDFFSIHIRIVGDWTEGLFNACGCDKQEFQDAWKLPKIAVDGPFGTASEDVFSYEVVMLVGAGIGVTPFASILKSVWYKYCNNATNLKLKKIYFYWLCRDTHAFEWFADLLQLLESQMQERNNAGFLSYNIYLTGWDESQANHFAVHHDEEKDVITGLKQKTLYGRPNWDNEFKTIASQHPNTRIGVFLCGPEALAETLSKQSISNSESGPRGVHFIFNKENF
# [19] = target: NADPH oxidase 4 (Homo sapiens) (UniProt Q9NPH5); assay: compounds shifting NOX4 Amplex Red fluorescence – cell-based, HEK293-NOX4, tetracycline-induced, NOX inhibitor project, primary screen (AID 1160); settings: HEK293-NOX4, Amplex Red H2O2 fluorescence, 45 min; higher = more signal, called active from +8 up or from −8 down unless noted
# Sequence of NADPH oxidase 4 (Homo sapiens) (Q9NPH5 whole entry, looked up): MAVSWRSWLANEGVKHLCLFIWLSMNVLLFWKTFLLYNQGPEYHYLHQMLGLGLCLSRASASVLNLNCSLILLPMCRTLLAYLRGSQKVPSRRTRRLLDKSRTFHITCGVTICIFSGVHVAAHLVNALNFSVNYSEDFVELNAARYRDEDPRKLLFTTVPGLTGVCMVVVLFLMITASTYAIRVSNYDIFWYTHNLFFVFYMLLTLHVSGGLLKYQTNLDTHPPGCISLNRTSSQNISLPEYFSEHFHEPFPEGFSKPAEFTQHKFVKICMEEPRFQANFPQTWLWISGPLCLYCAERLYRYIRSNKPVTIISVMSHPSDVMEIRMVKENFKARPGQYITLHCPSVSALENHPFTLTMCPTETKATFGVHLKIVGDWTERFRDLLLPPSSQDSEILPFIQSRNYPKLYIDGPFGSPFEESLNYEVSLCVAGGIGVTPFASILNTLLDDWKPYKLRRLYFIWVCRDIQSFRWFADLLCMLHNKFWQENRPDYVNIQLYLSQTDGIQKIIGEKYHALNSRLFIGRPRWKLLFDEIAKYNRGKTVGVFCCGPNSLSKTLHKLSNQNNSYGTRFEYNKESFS
# [20] = target: NADPH oxidase 5 (Homo sapiens) (UniProt Q96PH1); assay: compounds shifting NOX5 Amplex Red fluorescence – cell-based, HEK293-NOX5, NOX inhibitor project, primary screen (AID 1161); settings: HEK293-NOX5, ionomycin, 45 min, higher = more signal
# Sequence of NADPH oxidase 5 (Homo sapiens) (Q96PH1 whole entry, looked up): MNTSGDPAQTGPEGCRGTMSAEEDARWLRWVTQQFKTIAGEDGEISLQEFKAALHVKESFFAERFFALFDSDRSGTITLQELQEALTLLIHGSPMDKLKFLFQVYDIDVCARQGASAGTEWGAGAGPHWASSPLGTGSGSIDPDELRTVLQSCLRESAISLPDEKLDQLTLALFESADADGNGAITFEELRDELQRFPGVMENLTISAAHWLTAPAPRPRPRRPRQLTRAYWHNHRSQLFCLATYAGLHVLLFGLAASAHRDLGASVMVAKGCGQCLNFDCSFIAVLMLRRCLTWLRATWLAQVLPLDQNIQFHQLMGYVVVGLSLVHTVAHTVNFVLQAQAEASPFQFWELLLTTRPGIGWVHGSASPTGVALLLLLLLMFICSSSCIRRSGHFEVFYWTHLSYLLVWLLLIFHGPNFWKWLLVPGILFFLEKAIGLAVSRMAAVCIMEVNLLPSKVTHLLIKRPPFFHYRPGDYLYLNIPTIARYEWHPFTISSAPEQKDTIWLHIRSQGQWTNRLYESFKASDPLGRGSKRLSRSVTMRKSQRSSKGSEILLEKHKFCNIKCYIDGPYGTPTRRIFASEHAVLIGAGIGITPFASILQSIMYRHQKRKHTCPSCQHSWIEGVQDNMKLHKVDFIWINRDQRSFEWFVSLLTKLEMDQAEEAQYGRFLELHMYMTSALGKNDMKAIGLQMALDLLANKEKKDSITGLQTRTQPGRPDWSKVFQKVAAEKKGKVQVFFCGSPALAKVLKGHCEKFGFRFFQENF
SMILES,composite z-score [1],z-score [2],z-score [3],z-score [4],z-score [5],composite z-score [6],composite z-score [7],composite z-score (Torsin-1A (Homo sapiens) [8]),composite z-score (Torsin-1A (Homo sapiens) [9]),composite z-score [10],z-score [11],composite z-score [12],z-score [13],z-score [14],z-score [15],z-score [16],z-score [17],z-score [18],z-score [19],z-score [20]
CC1N(P(=O)(c2ccccc2)c2ccccc2)CC(O)(c2ccccc2)CC12CC2 (stereo not given),-0.025 and -0.0606,-0.601 (inactive) and -2.65 (inactive),0.693 (inactive) and 0.00162 (inactive),0.0075 (inactive) and -0.179 (inactive),0.84 (inactive) and 0.498 (inactive),-0.586 and 0.107,-0.0589 and 0.475,-1.12 and -0.311,0.699 and 0.319,-0.649 and -1.4,-1.36 (inactive) and -1.82 (inactive),-0.103 and 0.607,0.232 (inactive) and 0.667 (inactive),-0.0745 (inactive),0.716 (inactive) and 0.248 (inactive),0.593 (inactive) and 0.642 (inactive),-0.259 and -0.209,-0.427 (inactive) and -1.04 (inactive),-1.52 (inactive) and -0.626 (inactive),-3.13 and -2.02
CN1CCC(c2ccc(CO)cc2)=CC1C1CC1 (stereo not given),-0.103,-0.209 (inactive),0.656 (inactive),3.78 (inactive),0.54 (inactive),-0.333,-0.101,0.309,0.431,1.85,-0.492 (inactive),0.103,0.899 (inactive),0.0137 (inactive),-0.38 (inactive),0.0864 (inactive),-1.04,-0.477 (inactive),-0.169 (inactive),-0.0858
COC(=O)NCC=Cc1nc(CCC=CC(=O)O[C@H]2CC3CC(=O)O[C@@H](C=CCC(C)C)C[C@@H]4CC[C@H](C)[C@@H](C[C@@H](OC)C[C@H](C2)O3)O4)co1,-0.335,-3.73 (inactive),0.881 (inactive),0.106 (inactive),-1.96 (inactive),-0.875,-0.159,-0.429,-0.653,0.0788,-0.0987 (inactive),-0.213,0.465 (inactive),0.0987 (inactive),-0.0546 (inactive),-0.195 (inactive),-0.975,0.902 (inactive),0.594 (inactive),-0.00689
C[C@H]1O[C@H]2C3=C(C(=O)[C@@H]4O[C@@H]4[C@@H]3O)[C@@H]1[C@@H]1[C@@H](C)OC=C3[C@@H](O)[C@H]4O[C@H]4C(=O)[C@]312,-0.176,-3.24 (inactive),-1.61 (inactive),1.65 (inactive),1.76 (inactive),-0.418,-0.208,0.251,-0.306,0.534,-0.209 (inactive),-0.321,-0.49 (inactive),-0.569 (inactive),0.276 (inactive),-0.987 (inactive),1.5,-0.203 (inactive),-0.0614 (inactive),0.441
